Reference: PubChem BioAssay AID1347426 (Functional Genomics Laboratory (NCATS/FGL), 2020)
Hit rate of the full screen: of about 31,000 sequences, about 1,400 (4.5%) were called active.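 How the source made its calls: active means median seed-adjusted z-score above 1 or below -1; inactive means the rest.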 Many of the other results were omitted from the sample, so actives are more common in it than they were.

Test: Novel Modifiers of Survival Motor Neuron (SMN) Protein: Gene Identification via Genome-wide siRNA Screen;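 further: luminescence tracks full-length SMN protein made from the SMN2 reporter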
Settings: HEK293T SMN2-luciferase reporter, siRNA knockdown, 72 h; actives lie on both sides
In short: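 Luciferase signal, proportional to full-length SMN made from an SMN2 cDNA reporter in stable HEK293T cells, was read 72 h after siRNA reverse transfection. Values were expressed as MAD scores after non-targeting-control normalization and log10 conversion; seed analysis flagged off-targets.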

| Sequence | median seed-adjusted z-score |
| --- | --- |
| ACCUGUUAAUGGCCUUUGUTT against SLC30A3 | -1.26 (active) |
| GCCUCAGUCUUUGCAGUCUTT against CDCP2 | 0.0708 (inactive) |
| UCAAGCAUGUGGUCCUGUATT against AIP | 0.529 (inactive) |
| CCACCAUAGGAUAUGGUUATT against KCNJ16 | -0.705 (inactive) |
| UGACUUUCCUCUCUACGGUTT against SLC10A3 | -0.25 (inactive) |
| GGACCUGCAUAUGAAAGUATT against PCDH8 | -1.03 (active) |
| GACUCCCAUUUGAGACUUUTT against ZMAT1 | -0.123 (inactive) |
| GGACAAACACGGACAGUAUTT against EPHB4 | -0.143 (inactive) |
| CGGCCCUCCUCUGAAAAGATT against POU4F2 | 1.46 (active) |
| CGACUUCAUUGUAAAGAAATT against LIPF | 0.54 (inactive) |
| ACAUCGAGUCAGAUCUUCATT against SLC11A1 | -0.516 (inactive) |
| GGAAGAACUUUCUCGGUAATT against TIMP2 | 0.0444 (inactive) |
| CCGGAGAUGGAUGAAUCUATT against ICAM5 | -1 (active) |
| UCAAUAAACUGCACGAAUATT against HS3ST1 | 1.21 (active) |
| CCCUUGUAGUGAAACGGAATT against CYP4F8 | 0.756 (inactive) |
| CCCACCAAAUUGCACAAUATT against KLF13 | -0.501 (inactive) |
| CGAAGAAUCUUCCGAAGAATT against EIF2AK1 | -0.546 (inactive) |
| CAGUUGAUAUUCAUAAAGATT against ABI2 | -0.0392 (inactive) |
| CACUAAAUGUGACUCCUGATT against TTC5 | -0.296 (inactive) |
| GACGGAAAGACUUACGUUATT against EIF2AK2 | 0.419 (inactive) |
| GCGCAUUACUUUCUAGAAATT against PEX5L | 0.0982 (inactive) |
| CAAGCAUCUUUGUCAAAGATT against PTH2R | -0.492 (inactive) |
| GCGAAUGAGUGGUAGAGGATT against ARHGAP21 | 0.229 (inactive) |

| Sequence | median seed-adjusted z-score |
| --- | --- |
| GAUAUUGAGCGGUUACAAATT against ATP7B | 0.0947 (inactive) |
| GCAUCGCUGUAGGUUUUGATT against THBS2 | -0.721 (inactive) |
| GAGGUAAUCUGGGUGCACATT against PARK7 | -0.357 (inactive) |
| GGAAGAGGAGUAGACCUUATT against RAB5A | 0.244 (inactive) |
| GGUCCAAAGGGAUCAGGAATT against EMR2 | 0.0569 (inactive) |
| GGUAAAGGGAAGUAACUAUTT against SLC2A13 | -0.0451 (inactive) |
| GGAUGCACCACAUCUAGUATT against RPS6KA3 | -0.0233 (inactive) |
| CCAUCACGUUCAUUACCUUTT against GAN | -1.07 (active) |
| CAAUCACCGCUGUGGUAAATT against UCP1 | -0.0744 (inactive) |
| GGUCAUGCAGGGUUGGAAATT against ALDH1B1 | 0.105 (inactive) |
| GACUACCAGUUGAUCAUGUTT against TTBK1 | 0.00054 (inactive) |
| GCAAGUACCUGUAAUUGAATT against KLF3 | 0.628 (inactive) |
| GUAUGAGUGUGACCGGGAATT against MRC2 | -1.34 (active) |
| GGAUGUAAGCCUGACCAUATT against ZNF784 | 0.291 (inactive) |
| CACGGAUUCUUGUUGGAAATT against RAB33B | -0.758 (inactive) |
| GGAUGUGGGUUUACUCUUUTT against SLC1A5 | -0.104 (inactive) |
| GCAAAAAGAGCGAUCAGAATT against CNDP1 | 0.203 (inactive) |
| CCGCUGUUAUCAUUACCAUTT against KIR2DL5B | 1.72 (active) |
| GCAUUACAGUCUGAAUUGATT against PTPDC1 | -0.191 (inactive) |
| GCUGGUACCCGUCAACAAATT against ABCC10 | -1.56 (active) |
| CGAAGUUUCCUAUAGAGGATT against PCDHGA10 | 0.0621 (inactive) |
| CGUUCUAUCAACAAACUCATT against EIF2S1 | -0.175 (inactive) |
| CCUUACGAAUCAUAAGAUATT against ZNF708 | 0.0562 (inactive) |

| Sequence | median seed-adjusted z-score |
| --- | --- |
| CGAGGACGAUGACUGCUUATT against LRP8 | -0.547 (inactive) |
| GCUCCACACUGAUGAAUCATT against ZNF250 | -0.00985 (inactive) |
| AGAUGUACCUGUUCGUGUATT against DNASE1L2 | -0.228 (inactive) |
| CCAUGUCAGUCCUAGGAAATT against ATRIP | 0.353 (inactive) |
| GGACCACAGACAUAGUAGATT against NCOA5 | 0.947 (inactive) |
| CAGAAGUCGUAGUCAUGAATT against RBM39 | -1.82 (active) |
| GCACCAGCGAGAGAAGAGATT against PLA2G3 | 0.543 (inactive) |
| ACUACUUCCUGAACCGGGATT against CD2BP2 | -0.455 (inactive) |
| CCACUAAACUGCGAGAGAATT against CEBPD | -0.101 (inactive) |
| CAGUUAUACUCAGAAGAGATT against ZNF155 | 0.698 (inactive) |
| GACCAUGAAUUUCAUUGUATT against MYLK3 | 0.316 (inactive) |
| GAUUGAUAGAAGCACCCUATT against DCC | 0.303 (inactive) |
| GGAGGGAUGGUUACUGUUATT against TOX4 | 0 (inactive) |
| CGAUGUCAGUUUCUAGUAATT against USP42 | -0.0125 (inactive) |
| CCACCCUACUAUGCGCACATT against GJA3 | 0.833 (inactive) |
| GCAGUUUCAGGGUAUGAAATT against LGMN | 0.391 (inactive) |
| GAAUUGUACCUACUUCUGUTT against PTPLA | 0.291 (inactive) |
| UCAAGGCCCUGUGCGCUAATT against PPP4C | 1.15 (active) |
| GGGAUAAGCUGAUAAAGGATT against NDUFS5 | -1.35 (active) |
| GGAUUUAUCAGAACCUUUATT against SLC25A15 | -0.0116 (inactive) |
| GAGUUACAGCUGAUCAAAATT against VPS26A | -1.55 (active) |
| GCACAGAUGAAGCCCGCUUTT against ARL11 | 1 (active) |
| GGACAAGAUUGGUGGGUUATT against PEX1 | 0.227 (inactive) |
